MITF primary – blocks human microphthalmia-associated transcription factor; O75030; AlphaScreen MITF homodimerization, bead proximity signal; inhibition, % at 2.6 µM; hit rate 0.91% among 650,000; in the data active means inhibition above about 50%;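 further: 0% = vehicle wells with protein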
Target sequence (O75030 whole entry, looked up): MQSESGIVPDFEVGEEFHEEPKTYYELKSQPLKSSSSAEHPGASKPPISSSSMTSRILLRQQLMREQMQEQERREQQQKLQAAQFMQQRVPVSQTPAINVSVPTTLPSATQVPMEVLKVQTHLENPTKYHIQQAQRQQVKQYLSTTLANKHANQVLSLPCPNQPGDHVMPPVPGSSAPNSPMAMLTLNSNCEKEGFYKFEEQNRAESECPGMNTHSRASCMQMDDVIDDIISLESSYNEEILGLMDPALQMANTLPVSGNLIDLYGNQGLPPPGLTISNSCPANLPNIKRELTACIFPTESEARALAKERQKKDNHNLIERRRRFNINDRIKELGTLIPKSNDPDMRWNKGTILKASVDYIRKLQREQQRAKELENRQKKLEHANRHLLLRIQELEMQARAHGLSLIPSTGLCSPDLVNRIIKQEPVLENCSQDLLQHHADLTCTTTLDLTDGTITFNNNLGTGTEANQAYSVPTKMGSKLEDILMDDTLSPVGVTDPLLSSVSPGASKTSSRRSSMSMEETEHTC
TEAD-YAP block – TEAD-YAP interaction inhibition; HEK-TIYL cells, TEAD-Gal4/YAP UAS-luciferase luminescence; inhibition, % at 9.12 µM; AID 1259422; hit rate 1.4% among 640,000; in the data active means inhibition above about 32%;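 further: 0% = median of test compound wells and 100% = reference inhibitor wells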
GPR151 activ – human GPR151 activation | hit rate 1% among 650,000 | activation, % at 11.2 µM | Q8TDV0 | PathHunter beta-arrestin GPR151 cells, luminescence; in the data active means activation above about 4.9%;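 further: 0% = median of compound wells and 100% = cells with positive control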
FBW7 act – human FBW7 E3 ligase activation, primary screen | normalized activity (activation), % at 26.1 µM | AID 1259310 | hit rate 0.13% among 650,000 | AlphaScreen FBW7–phospho-cyclin E peptide binding, activator screen | Q969H0; in the data active means normalized activity above about 1.9%;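 further: purified mutant Fbw7 with reduced substrate affinity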
GPR151 conf act – confirmation of human GPR151 activators | shares compounds with GPR151 activ | activation, % at 11.2 µM | 6,700 tested, under 10 active | GPR151 PathHunter beta-arrestin cells, luminescence, 90 min; % of EA-reagent control over plate median;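 active means mean percent activation across replicates above the confirmation screen cutoff of 4.91%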
GPR119 ag – activates human GPR119 in a GPR151 counter-screen; activation, % at 11.2 µM; GPR119 PathHunter beta-arrestin cells, luminescence, 90 min; 0 = compound-well median, 100 = enzyme-acceptor control; hit rate 0.3% among 6,700; shares compounds with GPR151 activ;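 active means mean percent activation in the counterscreen above 29.09%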;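 further: counterscreen on off-target GPR119 to flag nonselective hits from the GPR151 activator screen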
* hit, by the source's call; x = not tested or not shown. Sampled rows, rich in hits. Any-hit rate of the full collection: about 3.5%.

SMILES	MITF primary	TEAD-YAP block	GPR151 activ	FBW7 act	GPR151 conf act	GPR119 ag
O=C(NCCO)C1CCCN(c2cccc3c2C(=O)N(C2CCCCCCC2)C3=O)C1 (stereo unspecified)	-2	-1	5.8*	0	0	8
N#C/C(=C(/O)COc1ccc([N+](=O)[O-])cc1)c1nnc2n1CCCCC2	-3	-8	5.8*	0	0	-6
CNC(=O)CCCc1nnc2n(CCC(C)C)c(=O)c3sccc3n12	13	3	-2	0	x	x
CC(=O)Nc1nnc(SCc2cc(=O)c(OC(=O)c3ccccc3[N+](=O)[O-])co2)s1	12	6	6.4*	0	0	1
CCCCN1C(=O)S/C(=C/c2ccc(OC)cc2)C1=O	-11	-41	0	0	x	x
COc1cc(NC(=O)CSc2ccc(C(=O)O)cn2)cc(OC)c1	-1	-11	0	0	x	x
O=C(CSc1ccccn1)N/N=C/C1CC=CCC1 (stereo unspecified)	-3	-12	1	0	x	x
CCOC(=O)C1C(=O)CC(C)(O)C(C(=O)OCC)C1c1ccc(Cl)c(Cl)c1 (stereo unspecified)	5	1	0	1	x	x
CC1CCCC(C)N1c1nnc(NC(=O)c2csc3c2CCCC3)s1 (stereo unspecified)	-10	-15	5.8*	0	-1	8
C=CCn1c(SCc2ccc(OC)c([N+](=O)[O-])c2)nnc1-c1cccc(Br)c1	-18	-8	5.0*	0	0	-4
CCOc1ccc(Nc2nc(NCc3ccco3)c3ccccc3n2)cc1	-3	49*	5.1*	0	0	11
CCNS(=O)(=O)c1ccc(NC(=O)c2ccc([N+](=O)[O-])cc2)cc1	24	1	5.1*	0	0	2
Cc1cccc(-c2noc(CCC(=O)N(C)C)n2)c1	-7	-42	-4	0	x	x
CCCNc1cc(Nc2ccncn2)nc(N)n1	2	-4	18*	0	0	3
COc1cccc(/C=C/C(=O)Nc2ccc3nc(N4CCCCC4)cc(C)c3c2)c1OC	0	-17	5.4*	0	1	10
C[C@@H](NC(=O)N[C@H]1C[C@H]2C(=O)N[C@H](CO)C(=O)N2C1)c1ccccc1	12	16	7.6*	0	1	6
Cc1sc2nc(CSCC(=O)NC3CC3)[nH]c(=O)c2c1C	-10	-3	6.1*	0	0	2
O=C(Nc1ccnn1C1CCN(Cc2ccccc2F)CC1)C1CCCC1	0	-9	5.3*	0	-1	-16
CN(C)/C=C1/C(=O)N(c2nc3ccccc3s2)N=C1c1ccccc1	0	5	0	0	x	x
CC1(Cc2ccncc2)C(=O)Nc2ccc(F)cc21 (stereo unspecified)	4	-2	0	0	x	x
CSc1ccc(Cc2nnc(NC(=O)c3cc(C)oc3C)o2)cc1	2	11	-1	0	x	x
O=C(CN1C(=O)CCSc2ccccc21)N1CCN(Cc2ccccc2)CC1	-5	2	1	0	x	x
COCCC(=O)NC(C)c1nnc2n1CCN(Cc1cccc(-c3ccccc3C)c1)CC2 (stereo unspecified)	-5	1	0	0	x	x
Nc1cccc(-c2cc(C(=O)NCc3cccc(C(F)(F)F)c3)ccn2)c1	6	11	-2	0	x	x
Cc1ccccc1C(NC(=O)C1CCN(C(=O)c2ccoc2)CC1)c1ccccn1 (stereo unspecified)	10	-5	0	0	x	x
SMILES	MITF primary	TEAD-YAP block	GPR151 activ	FBW7 act	GPR151 conf act	GPR119 ag
CC(C)NCC(O)CNC(C)C1COc2ccccc2O1 (stereo unspecified)	-3	-1	3	0	x	x
Cn1sc(Cl)c(C#N)c1=O	-4	21	-2	0	x	x
CC1=C(C(=O)Nc2ccccc2)C(c2ccco2)C(C#N)=C(SCC(=O)Nc2ccc(F)cc2)N1 (stereo unspecified)	16	4	5.9*	0	0	14
O=C(Nc1ccc2c(c1)CN(S(=O)(=O)N1CCCC1)CC2)C1CCCO1 (stereo unspecified)	-3	-11	-1	0	x	x
NC(=O)c1ccsc1NC(=O)CSc1ccc(Cl)cc1	-1	-33	9.5*	0	-1	7
CC1C2CCCN2CCN1Cc1cccc([N+](=O)[O-])c1 (stereo unspecified)	5	-8	9.7*	1	-1	-9
Cc1cc(C)c(-n2c(O)c(/C=C3\C=CC=N3)c(=O)[nH]c2=O)c(C)c1	1	46*	7.3*	0	1	7
CN(C)CCSc1nnnn1-c1ccc(C(N)=O)cc1	-15	4	-1	0	x	x
CCc1ccc(-n2nc3cc(C)c(N)cc3n2)cc1	8	-32	-1	1	x	x
COc1cccc(/C=N/Nc2ccc(S(=O)(=O)O)cc2)c1O	21	10	1	0	x	x
O=S(=O)(c1ccc(Cl)c(Cl)c1)N1CCc2ccccc21	-7	14	1	0	x	x
CN1CCN(Cc2cc(=O)oc3ccc4ccccc4c23)CC1	9	1	1	0	x	x
COC(=O)c1c(OCc2ccncc2)cc(=O)n2c1CCN(C(=O)c1ccccc1C)CC2	-19	-17	5.1*	0	1	-2
O=C(CN1CCN(C2CCCCC2)CC1)Nc1ccc(Br)cc1	5	10	0	0	x	x
CCOC(=O)c1c(NC(=O)CN2C(=O)CCC2=O)sc2c1CCCC2	13	-8	0	0	x	x
CSc1nsc(SC)c1NC(=O)OCC1CCCO1 (stereo unspecified)	2	3	6.6*	0	0	-2
N#CC1=C(N)Oc2cc(O)ccc2C1C1CC=CCC1 (stereo unspecified)	7	13	5.4*	0	0	2
Cc1nnc(NC(=O)C2CCN(c3nc4ccccc4s3)CC2)s1	11	6	0	0	x	x
COc1cccc(NC(=O)c2ccnc(C(C)(C)C)c2)c1	16	-26	0	0	x	x
Cc1ccc(NC(=O)CN(c2ccc3c(c2)OCO3)S(C)(=O)=O)cc1Cl	9	-7	5.1*	0	0	11
CC(=O)NC1=NC(=O)/C(=C/c2ccc(OCc3ccc([N+](=O)[O-])cc3)cc2)S1	17	1	5.0*	0	0	-4
O=C(Nc1ccc2c(c1)N(C(=O)c1ccco1)CC2)c1cccs1	1	-13	1	0	x	x
COc1ccc(-c2nnc3sc(NC(=O)C(C)C)nn23)cc1OC	-3	8	14*	0	2	-6
O=C(Nc1onc2c1CCCC2)c1ccc(F)cc1	-6	-1	-6	0	x	x
